According to PubChem BioAssay AID463173 (ICCB-Longwood Screening Facility, Harvard Medical School, 2010):
Screen size: about 52,000 compounds; about 4,300 (8.3%) were called active. Cut-off read from the data, not from the text of the source: active = survival mostly below about 52% (no sharp cut-off); inactive = mostly above about 56%. The full list was thinned out, with actives kept by preference.

What follows are compounds tested on DeltatarO mutant (assay: S. aureus survival, RN4220 and DeltatarO strains – OD600, teichoic acid synthesis inhibitors, primary screen (AID 463173)). Details: S. aureus RN4220 wild type/DeltatarO growth, OD600, 18 h, stronger effect = lower value, screened at 18.75 µg/mL (by protocol).

Row | Structure (SMILES) | survival
1 | COc1ccc(CCNC(=O)C2CCCN(c3nc4c(C)cc(C)cc4s3)C2)cc1OC (stereo unspecified) | 81% (inactive)
2 | CCc1nc(SC)ncc1C(=O)NCc1cccc(Br)c1 | 89% (inactive)
3 | COc1ccc(-c2cc(C(F)(F)F)n3nc(-c4ccccc4)cc3n2)cc1OC | 61% (inactive)
4 | Cc1nn(-c2ccc(F)cc2)c(-n2cccc2)c1C(=O)NCCCN1CCN(c2cccc(Cl)c2)CC1 | 94% (inactive)
5 | NCC1Cc2ccccc2O1 (stereo unspecified) | 103% (inactive)
6 | Cc1ccc(-n2ccn(CC(=O)c3ccc(F)cc3)c(=O)c2=O)cc1C | 69% (inactive)
7 | COc1ccc(N(Cc2cc3cccc(C)c3[nH]c2=O)C(=O)c2cccc(Cl)c2)cc1 | 67% (inactive)
8 | Cc1cccc(N2CCN(C(=O)c3ccc4c(Cl)c5c(nc4c3)CCCC5)CC2)c1C | 93% (inactive)
9 | CC1CCCN(CCCNC(=O)Cn2ncc3c([nH]c4ccccc43)c2=O)C1 (stereo unspecified) | 94% (inactive)
10 | Cc1cccc(NC(=O)Cn2nc(C)c3nn(-c4ccc(Cl)cc4)c(C)c3c2=O)c1C | 94% (inactive)
11 | CCOc1ccccc1N(C)C(=O)NCc1noc2ccccc12 | 108% (inactive)
12 | O=c1c2sc3ccccc3c2n(Cc2cccc(C(F)(F)F)c2)c(=O)n1Cc1ccc(F)cc1 | 114% (inactive)
13 | COc1ccc(N2CC(NC(=O)c3ccc(Br)o3)CC2=O)cc1 (stereo unspecified) | 81% (inactive)
14 | COc1ccc(NC(=O)Cn2cc(C(=O)C3CC3)c3ccccc32)cc1 | 88% (inactive)
15 | CCOC(=O)c1cc2c(=O)n3ccccc3nc2n(CC(C)C)c1=NC(=O)c1c(-c2c(F)cccc2Cl)noc1C | 165% (inactive)
16 | Cc1ccc(C)c(NC(=O)CSc2nncn3c2cc2sccc23)c1 | 69% (inactive)
17 | CCc1c(CN2CCN(c3ccccc3F)CC2)csc1C | 32% (active)
18 | COc1ccc(Nc2ncc(C(=O)N3CCN(c4ccc(OC)cc4)CC3)c3ccccc23)cc1 | 74% (inactive)
19 | O=C(Nc1ccccc1)N(Cc1c[nH]c2ccccc12)C1CCCCCC1 | 52% (inactive)
20 | COC(=O)c1ccccc1NC(=O)c1cn2c3c(ccc(Cl)c3c1=O)OC(C)C2 (stereo unspecified) | 84% (inactive)
21 | Cc1cccc(-c2nc3cc(NC(=O)COc4ccccc4F)ccc3o2)c1 | 103% (inactive)
22 | Cc1ccc(NC(=O)c2nc(S(C)(=O)=O)ncc2N(Cc2ccccc2)Cc2ccco2)c(C)c1 | 53% (inactive)
23 | CCN(CC)C(=O)c1ccccc1C | 48% (active)

Row | Structure (SMILES) | survival
24 | CCCn1c(CCC(=O)Nc2ccccc2OC)nc2cccnc21 | 88% (inactive)
25 | COc1cccc(NC(=O)CCc2c(C)nc3nc(CNC(=O)c4cccc(F)c4)nn3c2C)c1 | 76% (inactive)
26 | CCNc1ccc(-c2nc(-c3ccco3)no2)cc1[N+](=O)[O-] | 51% (inactive)
27 | Cc1ccccc1N(C)S(=O)(=O)c1nnc(NC(=O)c2ccco2)s1 | 94% (inactive)
28 | CCCCN(CCCNC(=O)CN1N=C(c2ccc(C)cc2)CCC1=O)c1ccccc1 | 92% (inactive)
29 | Cc1ccccc1CNC(=O)CN1C(=O)C2CCCCN2c2ccc(C(=O)N3CCCC3)cc21 (stereo unspecified) | 76% (inactive)
30 | CCN(C(=O)c1cc2c(=O)oc3ccccc3c2s1)c1ccc(C)c(C)c1 | 15% (active)
31 | CCOc1ccccc1NC(=O)C1CCN(S(=O)(=O)c2cc(Br)cc3c2N(C(C)=O)CC3)CC1 | 69% (inactive)
32 | CCCCN(Cc1ccccc1)C(=O)CN(C)S(=O)(=O)c1ccc2c(c1)c(=O)n(C)c(=O)n2C | 128% (inactive)
33 | COc1ccc(C)cc1NS(=O)(=O)c1c(C(=O)N2CCC(C)CC2)c(C)n(C)c1C | 89% (inactive)
34 | CSc1nc2c(c(=O)[nH]1)C(c1cccc(F)c1F)CC(=O)N2 (stereo unspecified) | 111% (inactive)
35 | CC1CCCN(Cc2c(O)ccc3c(=O)c(Oc4ccc(C(C)(C)C)cc4)c(C(F)(F)F)oc23)C1 (stereo unspecified) | 17% (active)
36 | O=C(Cn1c(=O)sc2ccccc21)Nc1ccc(O)cc1 | 70% (inactive)
37 | Cc1[nH]c2ccccc2c1C1(O)C(=O)N(Cc2ccccc2)c2ccc(Cl)cc21 (stereo unspecified) | 24% (active)
38 | Cc1ccc(C)c(CN2C(=O)c3ccccc3Sc3ccc(C(=O)NC4CCCC4)cc32)c1 | 128% (inactive)
39 | Cc1cccn2c(=O)cc(COc3cccc(NC(=O)c4ccccc4F)c3)nc12 | -5% (active)
40 | Cc1c(C(=O)Nc2ccc(F)c(F)c2)oc2ccc(S(=O)(=O)N3CCCCC3)cc12 | 52% (active)
41 | N#Cc1nc(COc2cccc(Cl)c2)oc1NCCc1ccccc1 | 39% (active)
42 | Cc1ccc(CN(C(=O)COc2ccccc2[N+](=O)[O-])c2ccccn2)o1 | 69% (inactive)
43 | Cc1ccc(N(C)C(=O)Cn2ncc3c([nH]c4ccccc43)c2=O)cc1C | 37% (active)
44 | CCOc1ccc(CCNCc2c(C(=O)O)n(Cc3ccc(C)cc3)c3cc(OC)ccc23)cc1 | 58% (inactive)
45 | C/C=C/C(=O)Nc1ccc(Cl)c(Cl)c1 | 70% (inactive)
46 | COc1ccc(NC(=O)CCc2nnc3n(C)c(=O)c4sccc4n23)cc1Cl | 78% (inactive)

Row | Structure (SMILES) | survival
47 | COc1ccccc1NC(=O)c1sc2cccc(Cl)c2c1Cl | 64% (inactive)
48 | COc1ccccc1N1CCN(C(=O)c2cnn(-c3ccc(F)cc3F)c2C2CCNCC2)CC1 | 32% (active)
49 | O=C(Cn1c2[n+](c3ccccc31)CC(O)CS2)N1CCCCC1 (stereo unspecified) | 72% (inactive)
50 | Cc1ccc(CN2CCSc3ccc(C(=O)N4CCN(c5ccc(Cl)cc5)CC4)cc32)cc1 | 72% (inactive)
51 | COc1ccc(C(=O)NCc2nc(-c3cccc(C)c3)no2)cc1OC | 98% (inactive)
52 | Cc1ccc(-c2noc(-c3ccc(NCc4ccco4)c([N+](=O)[O-])c3)n2)cc1 | 98% (inactive)
53 | Cc1ccc(-n2nc(C)c3c(C)cc(=O)n(CC(=O)NC(C)C)c32)cc1 | 105% (inactive)
54 | CCn1c(=O)c2cc(C(=O)N3CCN(c4cccc(OC)c4)CC3)sc2c2ccccc21 | 53% (active)
55 | CCn1c(=O)c(C(=O)Nc2ccc(Cl)cn2)c(O)c2ccccc21 | 95% (inactive)
56 | CCCCSc1ncnc2c1c(-c1ccccc1)cn2-c1cccc(F)c1 | 78% (inactive)
57 | CCOc1ccc(-c2cc(C(=O)Nc3ccc(NC(C)=O)cc3)no2)cc1 | 61% (inactive)
58 | O=CN1CCN(S(=O)(=O)c2ccc(S(=O)(=O)NC3CC3)cc2)CC1 | 72% (inactive)
59 | CCOC(=O)c1sc2ncn(CC(=O)Nc3ccc(C)cc3Br)c(=O)c2c1C | 66% (inactive)
60 | COc1ccccc1CNS(=O)(=O)c1ccc2c(c1)CC(C)N2C(C)=O (stereo unspecified) | 71% (inactive)
61 | COc1ccc(CCNC(=O)c2c(C)nn(-c3ccc(F)cc3)c2-n2cccc2)cc1OC | 74% (inactive)
62 | CCn1c(SCc2cccc(Br)c2)nnc1-c1nonc1NC(C)=O | 108% (inactive)
63 | CCOc1ccc(NC(=O)CCNS(=O)(=O)c2ccc3c(c2)CCCC(=O)N3)cc1 | 66% (inactive)
64 | N#Cc1cc2cc3c(cc2nc1SCC(=O)N1CCN(c2ccc(F)cc2)CC1)OCCO3 | 67% (inactive)
65 | COc1cccc(C(=O)Nc2c(C(=O)c3ccc(F)cc3)oc3ccccc23)c1 | 66% (inactive)
66 | COc1cc(Cn2c(=O)sc3ccccc32)ccc1OC(C)C | 40% (active)
67 | CCCCS(=O)(=O)c1oc(-c2ccc(F)cc2)nc1S(=O)(=O)c1ccccc1 | 4% (active)
68 | CCOc1ccc(NC(=O)CSc2nnc(-c3ccc(OCC)cc3)o2)cc1 | 94% (inactive)
69 | Cc1ccc(CSc2c(C)cnc3c2c(=O)n(C)c(=O)n3C)cc1 | 78% (inactive)

Row | Structure (SMILES) | survival
70 | CSc1ccc(-c2nc3cc(C)ccn3c2Nc2ccc(C)cc2)cc1 | 95% (inactive)
71 | COc1ccc(CCNC(=O)CCn2c(=O)c3ccccc3n(Cc3ccccc3F)c2=O)cc1OC | 93% (active)
72 | CCCOC(=O)c1c(NC(=O)C2c3ccccc3Oc3ccccc32)sc2c1CCCC2 | 77% (inactive)
73 | N#CSc1ccc2nc(N)sc2c1 | 66% (inactive)
74 | COc1ccccc1C(=O)NCc1ccc2c(c1)CCN2C(=O)c1cccc(C)c1 | 77% (inactive)
75 | N#CC1=C(N)OC2=C(C(=O)CCC2)C12C(=O)Nc1ccc(F)cc12 (stereo unspecified) | 93% (inactive)
76 | Cc1cc(C)cc(-n2ccnc2SCC(=O)Nc2nc3ccc(C)cc3s2)c1 | 52% (active)
77 | CCOC(=O)N1CCN(C(=O)c2cnn3c(C(F)(F)F)cc(-c4cccc(OC)c4)nc23)CC1 | 68% (inactive)
78 | Cc1ccc(CNCc2c(C(=O)O)n(Cc3ccccc3C)c3cc(C)ccc23)cc1 | 67% (inactive)
79 | N#Cc1ccc(-c2cccnc2)n(CC(=O)N2CCOCC2)c1=O | 106% (inactive)
80 | CSc1cccc(NC(=O)C(c2ccccc2)N2Cc3ccccc3C2=O)c1 (stereo unspecified) | 88% (inactive)
81 | Cc1c(-c2cccc(NC(=O)C(C)(C)C)c2)nc2ncccn12 | 79% (inactive)
82 | O=C(CSc1ncc2c(n1)-c1ccc(Cl)cc1N(Cc1ccccc1)S2(=O)=O)Nc1ccc(F)c(F)c1 | 131% (inactive)
83 | CCOc1cccc2cc(-c3nc(-c4ccccc4C)no3)c(=O)oc12 | 76% (inactive)
84 | Clc1cccc(-n2ncc3c(NCCc4ccccc4)ncnc32)c1 | 94% (inactive)
85 | Cc1sc2ncn(CC(=O)N3CCN(c4ccc(F)cc4)CC3)c(=O)c2c1S(=O)(=O)N1CCC(C)CC1 | 75% (inactive)
86 | CCSc1nc(-c2cccc(Cl)c2)nc2c1Cc1c(CO)cnc(C)c1O2 | 116% (inactive)
87 | COc1cc(C(=O)n2nc(-c3ccco3)nc2NCc2ccc(Cl)cc2)cc(OC)c1OC | 82% (inactive)
88 | CCn1ccc2cc(S(=O)(=O)N3CCCN(C(=O)Nc4cccc(Cl)c4)CC3)ccc21 | 83% (inactive)
89 | CCOc1ccc(Nc2c(S(=O)(=O)c3ccc(C)cc3)cnc3ccc(OC)cc23)cc1 | 59% (inactive)
90 | COc1ccccc1CNC(=O)c1ccc(Cn2c(SCc3ccccc3)nc3cccnc32)cc1 | 37% (active)
91 | CC(C)n1c(=O)c2oc3ccccc3c2n(CC(=O)Nc2ccccc2Cl)c1=O | 60% (inactive)
